Reference: ChEMBL document CHEMBL1157539, “Thousands of chemical starting points for antimalarial lead identification” (Nature, 2010)
The full ranking holds about 13,000 compounds; the median of “IFI” is about 4, and the highest 2% start at about 17. For the sample, the highest values were picked, then their nearest neighbours and some compounds at random.

Assay: GSK_TCMDC: Inhibition Frequency Index (IFI). The number of non-kinase HTS assays where a compound showed > 50 % inhibition, expressed as a percentage of the number of such assays in which the compound was tested
Type: functional

| Compound | IFI |
| --- | --- |
| O=C(CCC1CCCCC1)NCCNc1cccc2ccccc12 | 1.47% |
| N#Cc1ccc(CN2CCCN(Cc3cccc(NC(=O)c4ccc(-c5ccccc5)cc4)c3)CC2)cc1 | 8.28% |
| CCCc1cc(=O)[nH]c(-n2nc(C)cc2NC(=O)C(CC)c2ccccc2)n1 (configuration not stated) | 18.5% |
| COc1ccc(CCN(C)CCCN2CCC(NC(=O)c3cccc4c(=O)c5ccccc5[nH]c34)CC2)cc1OC | 5.76% |
| COc1cc(CC2c3cc(O)c(Cl)cc3CCN2C)c(OC)cc1C (configuration not stated) | 2.13% |
| c1ccc(CCNc2ccnc(Nc3ccc4[nH]nnc4c3)n2)cc1 | 3.23% |
| O=C(/C=C/c1ccc(Cl)c(Cl)c1)NCCCCCN1CCC(c2n[nH]c(-c3ccccc3)c2Br)CC1 | 12.9% |
| CC(C)COc1ccc(Cl)cc1Cc1nc(-c2nc3ccc(CN4CCN(C)CC4)cc3[nH]2)co1 | 5.81% |
| Fc1ccc(C=NNc2nc3ccccc3[nH]2)cc1 | 1.42% |
| CC[C@H](C)CNC(=O)c1cccc(-c2ccc(CN3CCC(N4CCCC4)CC3)cc2)n1 | 9.09% |
| Cc1ccc2c(=NN=Cc3cccc(F)c3)cc(C)[nH]c2c1 | 5.15% |
| COc1c(C2CCN(CCCCNC(=O)c3ccc(-c4ccc(Cl)cc4)cc3)CC2)ccc2c1C(C)(C)CCC2(C)C | 6.82% |
| Cc1ccc(CN2CCCN(Cc3cccc(NC(=O)c4cc5ccccc5s4)c3)CC2)cc1 | 10.2% |
| COc1ccc(CNC2Cc3ccccc3C2)cc1-c1ccc(OC)c(S(=O)(=O)NCCN2CCCC2)c1 | 7.69% |
| CCOc1ccc2nc3cc(N)ccc3c(N)c2c1 | 2.08% |
| O=C(Nc1ccc(Cl)cc1)c1cc(Cl)cc2nc(C(F)(F)F)[nH]c12 | 27.1% |
| O=C(Nc1cccc(C(F)(F)F)c1)Nc1ccc(Cl)c(Cl)c1 | 16.1% |
| Cc1cc(N[C@@H](CC(C)C)C(=O)NCCc2ccccc2)nc(NCC2CCCCC2)n1 | 16.3% |
| COc1cc2nc(NCc3nc4ccccc4[nH]3)nc(N)c2cc1OC | 0% |
| CC1CN(c2nc(NCCc3ccc(O)cc3)nc(NCc3ccccc3-c3ccc(C(F)(F)F)cc3)n2)CC(C)N1 (configuration not stated) | 17.2% |
| CCOc1cc(N)c2nc3ccc([N+](=O)[O-])cc3cc2c1 | 6.47% |
| O=[N+]([O-])c1cccc(C(Nc2ccccn2)c2ccc3cccnc3c2O)c1 (configuration not stated) | 8.74% |
| COc1ccc2c(OC)cccc2c1CNCCCCCCNCc1c(OC)ccc2c(OC)cccc12 | 13.7% |

| Compound | IFI |
| --- | --- |
| CN(C)c1ccc(CN2CCC(NC(=O)c3ccc(-c4cccc(Cl)c4)s3)CC2)cc1 | 17.9% |
| O=[N+]([O-])c1ccc2nc(Nc3cccc(C(F)(F)F)c3)c(Nc3cccc(C(F)(F)F)c3)nc2c1 | 5.88% |
| OC(CNc1ccnc(Nc2cccc(Cl)c2)n1)c1ccc(C(F)(F)F)cc1 (configuration not stated) | 11% |
| Cc1[nH]c(C)c(-c2ccc(Oc3ccccc3)cc2)c(=O)c1Br | 6.11% |
| CCCCOc1cc(OC)c2ccccc2c1CCNCCCCNCCc1c(OCCCC)cc(OC)c2ccccc12 | 19.1% |
| Cc1cc(=NN=Cc2cccc(Cl)c2)c2ccc(F)cc2[nH]1 | 1.49% |
| Cc1ccccc1C(O)CNc1ccnc(Nc2cccc(C#N)c2)n1 (configuration not stated) | 7.69% |
| CC(C)(C)c1ccc(CN2CCC(NC(=O)c3ccc(-c4cccc(F)c4)s3)CC2)cc1 | 12.5% |
| Fc1ccc2[nH]c3c(NCCCN4CCOCC4)ncnc3c2c1 | 0% |
| COc1cccc(OC)c1CN1CCC(N(C)CCCCCCCCN2CCC(OC(=O)Nc3ccccc3-c3ccccc3)CC2)CC1 | 13.1% |
| O=C(Nc1ccc([N+](=O)[O-])cc1O)Nc1ccccc1Oc1ccccc1 | 17% |
| COc1ccc(CCNCCCCCCNCCc2ccccc2Cl)cc1OC | 2.88% |
| Cn1c(Nc2cc(C(C)(C)C)on2)nc2cc(Nc3ccnc(Nc4ccc(CS(C)(=O)=O)cc4)n3)ccc21 | 0.95% |
| CC(C)COc1ccc(Cl)cc1Cc1ccc(-c2nc3cc(N4CCN(C)CC4)ccc3[nH]2)o1 | 17.2% |
| COc1ccc(CCNC(C)Cc2ccc(C(=O)Nc3ccc(CC(C)NCCc4cccc(Cl)c4)cc3)cc2)cc1 (configuration not stated) | 9.86% |
| Cc1ccc2[nH]c3c(NCCN(C)C)ncnc3c2c1 | 0% |
| O=C(Nc1ccc([N+](=O)[O-])cc1Cl)c1cc(Br)cc(Cc2ccccc2)c1O | 16.2% |
| Cc1cc(N[C@@H](Cc2ccccc2)C(=O)NCCc2ccccc2)nc(NCCOc2ccccc2)n1 | 7.5% |
| Cc1cc(Cl)c(Cl)cc1NC(=O)Nc1cccc(C(F)(F)F)c1 | 6.52% |
| CN1CCN(c2nsc3ccc(-c4ccc(OCCN5CCCC5)cc4)cc23)CC1 | 12.2% |
| CCCCSc1ccc(CNCCCCCCNCc2ccc(SCCCC)c3ccccc23)c2ccccc12 | 14.8% |
| Cc1nc(C)c(-c2ccc(Oc3ccc(Cl)cc3Cl)cc2)c(O)c1Br | 1.52% |
| COc1ccc2c(=NN=Cc3ccc(OC)c4ccccc34)cc(C)[nH]c2c1 | 2.14% |

| Compound | IFI |
| --- | --- |
| Cc1cc(N[C@@H](Cc2ccccc2)C(=O)NCCOc2ccccc2)nc(NCC2CCCCC2)n1 | 16.7% |
| CCNc1cc(C)nc(Nc2ccccc2)n1 | 2.94% |
| CCCCC(NCC)c1ccc(OCCOc2ccc(C(CCCC)NCC)cc2)cc1 (configuration not stated) | 8.82% |
| Cc1cccc2nc(-c3ccc(-c4cccc(CNCCCNS(C)(=O)=O)c4)s3)[nH]c12 | 3.96% |
| CCCN(CCC)C(=O)c1cc(C(=O)N[C@@H](Cc2ccccc2)[C@H](O)CNC(C)(C)c2cccc(OC)c2)cc(N2CCCCS2(=O)=O)c1 | 3.62% |
| O=C(Nc1cc(C(F)(F)F)cc(C(F)(F)F)c1)c1cc(C(F)(F)F)cc(C(F)(F)F)c1 | 3.65% |
| O=C(NC1CCN(Cc2ccsc2)CC1)c1ccc(-c2cccc(C(F)(F)F)c2)s1 | 16.7% |
| COc1ccc(NCCCNc2ccnc3ccccc23)cc1 | 17.5% |
| CN(c1ccccc1)c1ccnc(NC(=N)Nc2ccc(Cl)cc2)n1 | 18.4% |
| N#Cc1cccc(Nc2nccc(NCC(O)c3ccc(C(F)(F)F)cc3)n2)c1 (configuration not stated) | 20.4% |
| C[C@H](Cc1ccc(Oc2ccc(C[C@@H](C)NC[C@H](O)c3cccc(Cl)c3)cc2)cc1)NC[C@H](O)c1cccc(Cl)c1 | 20.8% |
| COc1cccc2c(NN=Cc3cccc(F)c3)ccnc12 | 2.99% |
| CC(CNC(=N)c1cccc(C(=N)NCC(C)Oc2cccc(C3CCCCC3)c2)n1)Oc1cccc(C2CCCCC2)c1 (configuration not stated) | 17.7% |
| Cc1cccc(CNc2nc(C)cc(N[C@@H](Cc3ccccc3)C(=O)NCc3cccc(F)c3)n2)c1 | 19.1% |
| COc1cccc(NC(=O)Cn2c(C)c(C#N)c3ccccc32)c1 | 0% |
| N=C(/N=C(/NCCCCCCN/C(=N\C(=N)Nc1ccc(Cl)cc1)N1CCOCC1)N1CCOCC1)Nc1ccc(Cl)cc1 | 6.72% |
| CCCCN(CCCC)/C(=N/c1cccc(Cl)c1Cl)Nc1ccc(C#N)cc1O | 7.14% |
| Cc1ccccc1C1CCN(C2CCC(NC(=O)c3cc(-c4ccc(Cl)cc4)cs3)CC2)CC1 (configuration not stated) | 22.4% |
| NC(=O)C1CCN(Cc2ccc(-c3cccc(-c4nc5cc(F)ccc5[nH]4)c3)cc2)CC1 | 0% |
| O=C1CCCN1CCCNCc1ccc(-c2ccc(-c3nc4cc(C(F)(F)F)ccc4[nH]3)s2)cc1 | 6.67% |
| COC(=O)C(=C(C)C)N1C(=O)[C@@H](NC(=O)OCc2ccccc2)[C@H]1SS[C@@H]1[C@H](NC(=O)OCc2ccccc2)C(=O)N1C(C(=O)OC)=C(C)C | 4.41% |
